Hits are enriched below; roughly 3.1% of the tested compounds scored in any of these assays.
C2C12 statin = suppressors of simvastatin-induced myotoxicity in C2C12 myotubes | AID 602340 | rescue of ATP level, % at 7.49 µM | hit rate 0.78% among 330,000 | ATP luminescence, 48 h; scaled: DMSO 0, geranylgeraniol control 100;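 active = mean ATP rescue above about 67%, or every replicate alone reaching that limit, limit read from the data, passing the limit was not always enough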;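 also: myotubes were challenged with 10 µM simvastatin during compound exposure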
Rtt109 Vps75 = C. albicans Rtt109 histone acetyltransferase inhibition; Q5AAJ8; purified Rtt109/Vps75, ThioGlo CoA-SH fluorescence, 4 h; inhibition, % at 34.9 µM; hit rate 0.16% among 330,000;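 active = inhibition of at least 50% in every replicate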
Target sequence (Q5AAJ8 whole entry, looked up): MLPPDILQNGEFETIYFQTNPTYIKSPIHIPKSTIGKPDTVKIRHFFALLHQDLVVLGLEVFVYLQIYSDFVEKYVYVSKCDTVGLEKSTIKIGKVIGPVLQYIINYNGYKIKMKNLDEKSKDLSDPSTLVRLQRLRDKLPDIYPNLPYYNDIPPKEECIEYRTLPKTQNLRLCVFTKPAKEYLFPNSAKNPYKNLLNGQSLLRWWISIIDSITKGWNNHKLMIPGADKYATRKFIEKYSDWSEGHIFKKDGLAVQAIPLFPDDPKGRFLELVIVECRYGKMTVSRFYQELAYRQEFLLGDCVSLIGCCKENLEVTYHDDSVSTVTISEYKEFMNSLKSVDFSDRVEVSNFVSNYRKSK
Wnt act = activators of Wnt/beta-catenin signaling; Wnt/beta-catenin reporter cell assay, activator, plate reader; activation, % at 9.35 µM; hit rate 1.2% among 300,000; in the data active = activation above about 30%, passing the limit was not always enough;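 also: 0% = neutral control wells and 100% = positive control wells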
esBAF inh = inhibitors of esBAF chromatin remodeling in mouse ES cells. reporter increase, % at 12.5 µM. Bmi1-luciferase knock-in reporter, 24 h; 100% = twice the neutral-well signal. hit rate 2% among 350,000. AID 602393; in the data active = activation above about 40%;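 also: 0% = median of the plate's neutral control wells and 100% = double that signal; a rise in the Bmi1 reporter signal indicates esBAF inhibition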
MITF TRPM1 HTS = MITF TRPM1 promoter activation in melanoma cells. hit rate 0.75% among 300,000. activation, % at 12.5 µM. SK-MEL-5 TRPM1-promoter luciferase, 24 h; % of positive control, neutral wells = 0;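 active = mean activation of at least 80% with every replicate also reaching 80%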;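 also: 0% = neutral control wells and 100% = parthenolide positive control wells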
Active calls of the source: *; ? = inconclusive; . = no result shown.

SMILES	C2C12 statin	Rtt109 Vps75	Wnt act	esBAF inh	MITF TRPM1 HTS
Cc1cc(C)cc(NC(=O)c2sc3nc(C)cc(C)c3c2N)c1	-8.0	0.4	10.8	69.6*	62.9
c1ccc(N=Nc2ccc(C3=NCCO3)cc2)cc1	-18.0	.	44.4*	-36.5	.
Cc1nc(NC(=O)CCc2ccccc2)sc1C	1.7	4.9	4.8	56.7*	65.9
C[C@@H]1CN([C@H](C)CO)C(=O)c2cc(NS(C)(=O)=O)ccc2O[C@@H](C)CCCCO[C@@H]1CN(C)C	-7.8	.	.	1.2	.
Cn1nccc1C(=O)Nc1cc(Cl)ccc1Cl	-20.2	.	8.8	-6.0	.
CCCn1c(=O)c(C(=O)Nc2ccccc2)c(O)c2ccccc21	2.0	-13.5	.	30.9	-38.4
CC(C)NC(=O)N1[C@H](C#N)[C@@H](c2ccc(-c3ccc(F)cc3)cc2)[C@@H]1CO	76.4*	.	.	1.3	.
O=S(=O)(NC1=NCCC1)c1ccc(F)cc1	106.8*	-1.5	.	-8.9	-3.1
COc1ccc(-c2csc(Nc3cc(C)ccn3)n2)cc1OC	2.0	5.9	11.2	43.5*	75.2
CC(=O)N1CCN(Cc2cc(=O)oc3cc(C)c(C)cc23)CC1	10.7	.	0.2	-1.3	.
C[C@H](CO)N1C[C@H](C)[C@@H](CN(C)Cc2ccc(C(F)(F)F)cc2)OCCCC[C@H](C)Oc2ccc(NC(=O)CCC(F)(F)F)cc2C1=O	-9.0	.	.	1.8	.
N/C(=N\OC(=O)c1ccc(Cl)cc1)c1ccn[nH]1	-1.0	-0.9	48.6*	-26.7	?
O=C(C[C@H]1C[C@H]2c3cc(NC(=O)Nc4ccccc4)ccc3O[C@H]2[C@@H](CO)O1)NCc1ccncc1	-1.6	.	.	4.8	.
COCC#Cc1cnc2c(c1)C(=O)N([C@@H](C)CO)C[C@@H](C)[C@@H](CN(C)C(=O)C1CC1)O2	12.5	.	.	.	.
CCCOC(=O)c1ccc(NC(=O)c2ccc(Br)o2)cc1	.	-16.5	6.0	.	47.2
C=CCn1c(-c2ccc(OC)cc2)nc2nc3ccccc3nc21	.	-6.6	3.9	.	.
O=C(C#Cc1ccccc1)Nc1ccc(F)cc1	6.6	-2.2	8.2	49.3*	.
COc1cccc(C(=O)N(C)c2nnc(-c3ccncc3)s2)c1	82.3*	-6.2	.	11.3	8.1
O=C(c1ccccn1)N1CC[C@@H]2[C@H](CO)Nc3ccc(-c4ccccc4)cc3[C@@H]21	4.6	.	.	24.5	.
COc1ccc2c(c1)oc(=O)c1c3ccccc3[nH]c21	.	-4.6	15.7	.	39.6
O=[N+]([O-])c1cccc(-c2noc(-c3cccs3)n2)c1	.	-4.9	48.5*	.	49.0
COc1ccc(CNC(=O)CCOc2ccc(C(C)(C)C)cc2)cc1	104.3*	3.1	.	-2.6	-8.5
O=C(Nc1ccccc1F)c1cnccn1	-1.3	-7.9	1.6	9.8	15.0
O=C(Nc1cccc2cccnc12)c1ccc2c(c1)OCCO2	26.9	1.1	3.8	47.8*	54.8
CCc1c(C)nc2cc(-c3ccc(Cl)cc3)[nH]n2c1=O	3.6	-4.5	10.7	56.3*	.
SMILES	C2C12 statin	Rtt109 Vps75	Wnt act	esBAF inh	MITF TRPM1 HTS
O=C(/C=C/c1c(F)cccc1Cl)Nc1ccncc1	-5.0	0.8	.	61.5*	35.9
CCCNC(=O)C[C@@H]1CC[C@@H]2[C@@H](COc3ccc(NC(=O)c4ccc(Cl)cc4)cc3C(=O)N2C)O1	-2.2	.	.	0.6	.
O=C(Nc1ccc(N2CCOCC2)c(Cl)c1)c1cc2ccccc2o1	-33.1	-1.1	.	64.2*	46.2
O=c1c2ccccc2oc2ccccc12	13.8	.	-0.9	23.8	.
CCCN1[C@@H]2c3ccc(C4=CCCC4)c(=O)n3C[C@H]1[C@H](CO)[C@H]2C(=O)NCc1ccccn1	-12.3	.	.	-12.9	.
COc1ccc(NC(=S)Nc2cc(C)ccn2)c(OC)c1	-1.6	-2.7	.	67.6*	25.0
COc1cccc(-c2cnc3c(c2)C(=O)N([C@@H](C)CO)C[C@@H](C)[C@@H](CN(C)C(=O)CN(C)C)O3)c1	13.5	.	.	-10.0	.
Cc1cccc(S(=O)(=O)N2CC[C@@H]3[C@@H](CO)Nc4ccc(C#Cc5ccccc5F)cc4[C@@H]32)c1	-11.3	.	.	-3.3	.
COCCN(C(=O)Cc1cccs1)c1nnc(-c2cccnc2)s1	7.4	-1.1	3.4	3.6	7.7
COc1ccc(C2=Nn3c(nnc3-c3ccccc3F)SC2)cc1OC1CCCC1	-13.0	4.8	35.7*	11.3	2.7
Cc1ccc(-c2cc3nc(NCCc4ccncc4)n(C)c(=O)c3s2)cc1	-21.7	.	42.4*	16.0	.

Screening results deposited in PubChem BioAssay by Broad Institute.
